The record followed here is PubChem BioAssay (NCATS).

Molecules are shown by their SMILES. Inconclusive results are not listed. Activity calls are given as the source filed them. Unless noted, calls come from the whole dose curve; as a rule, active = well fitted cell-killing curve with a large enough effect; inconclusive = small, poorly fitted or top-dose-only effect; inactive = flat fitted curve, though single readings scatter.

Assay [1] can be described thus: Cell Viability - LYMP2-023 (AID 975).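 Note: series mostly up to about 92 µM; plate controls were DMSO only for no effect and 92 µM tetraoctylammonium bromide control for full effect; nearly all actives have a fitted effect of over 55% in size.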 The gist of the method:
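Steps: seed 2500 human lymphoblastoid cells per well, incubate 5 hr at 37 C, add compound for 24 hr at 37 C, add CellTiter-Glo, hold 30 min at room temperature, read luminescence. AC50 derived by Hill modelling.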

A short description of assay [2]: Cell Viability - LYMP2-025 (AID 976).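 Note: series mostly up to about 92 µM; plate controls were DMSO only for no effect and tetraoctylammonium bromide control for full effect.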 The gist of the method: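 Acute cytotoxicity is scored as a concentration-dependent fall in intracellular ATP, measured by luciferase luminescence, in human lymphoblastoid LYMP2-025 cells exposed to compound for 24 hours at 37 C. AC50 values come from standard Hill fits.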
Assay [3] can be described thus: Cell Viability - LYMP2-002 (AID 977).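 Note: series mostly up to about 92 µM; compound exposure lasted 24 h at 37 °C; plate controls were DMSO only for no effect and 92 µM tetraoctylammonium bromide for full effect.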 The gist of the method: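 Human lymphoblastoid cells (2500/well) in complete medium were preincubated 5 hr at 37 C, then exposed to compounds for 24 hr at 37 C. Intracellular ATP was read by CellTiter-Glo luminescence; AC50 came from Hill-equation concentration-response fits.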
Assay [4] in a line: Cell Viability - LYMP2-006 (AID 978). Note: series mostly up to about 92 µM; % is set by controls: 0 for no effect and ±100 for the full control effect; nearly all actives have a fitted effect of over 60% in size. The gist of the method:
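Human lymphoblastoid cells, 2500 per well, were preincubated 5 hr at 37 C, then exposed to compounds for 24 hr at 37 C in complete medium. Viability was read as intracellular ATP by CellTiter-Glo luminescence; AC50 from Hill-equation fits of qHTS concentration-response data.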

A short description of assay [5]: Cell Viability - LYMP2-007 (AID 979).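 Note: cells exposed to compound for 24 h before reading; 0% = DMSO only and the negative end = 92 µM tetraoctylammonium bromide; nearly all actives have a fitted effect of over 60% in size.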 Summed up:
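Cells are seeded at 2500 per well and rested 5 hr. Compounds are then added over a concentration series for 24 hr at 37 C. CellTiter-Glo is added for 30 min at room temperature before luminescence reading.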

A short description of assay [6]: Cell Viability - LYMP2-010 (AID 981). Note: % is set by controls: 0 for no effect and ±100 for the full control effect; nearly all actives have a fitted effect of over 55% in size. The gist of the method: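 Steps: seed 2500 LYMP2-010 cells per well; incubate 5 hr at 37 C; add compound; incubate 24 hr at 37 C; add CellTiter-Glo, wait 30 min at room temperature; read luminescence. Concentration-response fitted to Hill equation for AC50.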
A short description of assay [7]: Cell Viability - LYMP2-012 (AID 982).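 Note: cellular ATP by luciferase luminescence where a drop means cytotoxicity; cells exposed to compound for one day before reading; 0% = DMSO only and full loss = 92 µM tetraoctylammonium bromide; nearly all actives have a fitted effect of over 55% in size.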
The nature of assay [8]: Cell Viability - LYMP2-014 (AID 983).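 Note: series mostly up to about 92 µM; plate controls were DMSO only for no effect and 92 µM tetraoctylammonium bromide for full effect; nearly all actives have a fitted effect of over 50% in size.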 Summed up: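 Cells are plated at 2500/well and left 5 hr at 37 C. Compounds are added across a concentration range and incubated 24 hr at 37 C in complete medium. CellTiter-Glo is added, and luminescence is read after 30 min at room temperature.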
The nature of assay [9]: Cell Viability - LYMP2-018 (AID 985).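 Note: compound exposure lasted 24 hr at 37 °C; plate controls were DMSO only for no effect and tetraoctylammonium bromide at 92 µM for full effect; nearly all actives have a fitted effect of over 50% in size.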 The gist of the method: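 Seed 2500 lymphoblastoid cells per well, incubate 5 hr at 37 C, add compound and incubate 24 hr at 37 C, add CellTiter-Glo, wait 30 min at room temperature, then read luminescence.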
Assay [10] in a line: Cell Viability - LYMP2-020 (AID 986).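 Note: series mostly up to about 92 µM; plate controls were DMSO only for no effect and tetraoctylammonium bromide at 92 µM for full effect; nearly all actives have a fitted effect of over 55% in size.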 Summed up: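 Seed 2500 cells per well and incubate 5 hr at 37 C. Add compounds at a concentration series and incubate 24 hr at 37 C. Add CellTiter-Glo, wait 30 min at RT, read luminescence, and fit a Hill curve for AC50.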
Assay [11] in a line: Cell Viability - LYMP2-024 (AID 988).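 Note: plate controls were DMSO only for no effect and 92 µM tetraoctylammonium bromide for full effect; nearly all actives have a fitted effect of over 60% in size.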 Summed up: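 qHTS cytotoxicity, human lymphoblastoid line, complete medium; 24 h cpd treatment, 37 C; CellTiter-Glo ATP luminescence readout; tetraoctylammonium bromide positive control; AC50 via Hill fit.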
Assay [12] in a line: Cell Viability - LYMP2-026 (AID 989). Note: % is set by controls: 0 for no effect and ±100 for the full control effect; nearly all actives have a fitted effect of over 50% in size. Summed up: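 Cells are seeded at 2500 per well and held 5 hr at 37 C. Compounds are added in concentration series for 24 hr, then CellTiter-Glo reagent is applied and luminescence read.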
Assay [13] can be described thus: Cell Viability - LYMP1-002 - Assay at 24 hr (AID 993). Note: % is set by controls: 0 for no effect and ±100 for the full control effect. Summed up: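 Acute toxicity is measured as concentration-dependent loss of cellular ATP in a human lymphoblastoid line (Coriell LYMP1-002) after 24 h treatment in complete medium. ATP is quantified by luciferase luminescence and AC50 derived by Hill modelling.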
The nature of assay [14]: Cell Viability - LYMP1-002 - Assay at 40 hr (AID 994).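 Note: 0% = DMSO only and full inhibition = 92 µM tetraoctylammonium bromide; nearly all actives have a fitted effect of over 60% in size.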 Summed up: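 Cells are plated at 2500 per well and rested 5 hr at 37 C. Compounds are added and incubated 40 hr at 37 C. CellTiter-Glo reagent is added for 30 min at room temperature before luminescence is read.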
A short description of assay [15]: qHTS Assay for Identification of Small Molecule Inducers of Hypoxia Response (AID 2120; active = well fitted curve in the direction sought with a large enough effect in the signal ratio, with a control signal flat, not every such curve was filed as active; the % refers to the signal ratio; note: 0% is about no effect). Summed up:
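Cell-based qHTS for reporter induction: hypoxia response element controlled beta-lactamase in ME-180 cells. Compounds incubated 17 h at 37 degrees C; activity from blue/green (460/530 nm) ratio, inducers ranked by AC50.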
Background: In qHTS, concentration-response curves come from the screen itself.

The target of assay [16] is Glucocorticoid receptor (Homo sapiens) (UniProt P04150). Kind of assay: qHTS assay for small molecule antagonists of glucocorticoid receptor signaling (AID 588533; active = well fitted inhibition curve with a large enough effect in the signal ratio, with a control signal flat, not every such curve was filed as active; the % refers to the signal ratio;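 note: cells stimulated with 2 nM dexamethasone as agonist; % is set by controls: 0 for no effect and ±100 for the full control effect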). Summed up: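 Antagonist-mode qHTS: compound titrations added to GRE-bla HeLa cells, then dexamethasone 2 nM final; 18 h, 37 C. CCF4 FRET fluorescence normalized to dexamethasone and DMSO; IC50 from Hill fit.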
Glucocorticoid receptor (Homo sapiens), sequence (P04150 whole entry, looked up): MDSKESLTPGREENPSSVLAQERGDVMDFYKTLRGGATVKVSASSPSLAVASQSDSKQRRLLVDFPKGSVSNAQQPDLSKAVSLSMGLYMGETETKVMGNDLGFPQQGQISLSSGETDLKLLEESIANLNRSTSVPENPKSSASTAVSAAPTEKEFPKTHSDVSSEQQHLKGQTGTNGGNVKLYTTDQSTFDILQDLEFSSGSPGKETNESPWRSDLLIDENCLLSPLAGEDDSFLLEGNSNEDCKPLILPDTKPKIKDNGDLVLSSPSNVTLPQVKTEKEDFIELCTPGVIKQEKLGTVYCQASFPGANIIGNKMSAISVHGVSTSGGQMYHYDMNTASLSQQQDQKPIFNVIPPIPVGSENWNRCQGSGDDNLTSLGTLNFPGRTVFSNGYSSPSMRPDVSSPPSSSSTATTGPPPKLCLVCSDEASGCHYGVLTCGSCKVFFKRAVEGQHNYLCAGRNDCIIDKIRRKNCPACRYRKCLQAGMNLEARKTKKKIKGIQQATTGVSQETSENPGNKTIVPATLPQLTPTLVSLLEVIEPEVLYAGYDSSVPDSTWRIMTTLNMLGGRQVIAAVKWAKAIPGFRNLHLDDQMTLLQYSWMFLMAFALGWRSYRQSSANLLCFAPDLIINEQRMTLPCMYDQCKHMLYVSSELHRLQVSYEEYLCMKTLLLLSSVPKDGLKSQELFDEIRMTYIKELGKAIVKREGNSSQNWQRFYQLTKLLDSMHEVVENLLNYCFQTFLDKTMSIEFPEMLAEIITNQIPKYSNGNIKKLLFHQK

Assay [17] concerns the target Peroxisome proliferator-activated receptor delta (Homo sapiens) (UniProt Q03181). Nature of the assay: qHTS assay for small molecule agonists of peroxisome proliferator-activated receptor delta signaling (AID 588534; calls by dose curve;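 note: 0% = DMSO basal wells and 100% = positive control agonist at 10 µM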). Summed up:
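Agonist-mode qHTS; reporter cells, 5 hrs 37 C pre-incubation; compound titration, 18 hrs 37 C; CCF4 dye, 2 hrs RT; fluorescence read. EC50/efficacy via Hill fit.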

The target in assay [18] is Vitamin D3 receptor (Homo sapiens) (UniProt P11473). Kind of assay: qHTS assay for small molecule antagonists of vitamin D receptor signaling (AID 588541; calls by dose curve;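 note: receptor activated by calcitriol during compound treatment; series mostly up to about 77 µM; % is set by controls: 0 for no effect and ±100 for the full control effect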). Summed up:
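Antagonist-mode beta-lactamase reporter assay: HEK293T VDR-UAS-bla cells were exposed to titrated compound alongside 1-alpha,25-dihydroxyvitamin D3 at 3 nM final for 16 h. Values were normalized to the 50 nM agonist control and DMSO basal, with IC50 and efficacy from Hill equation fits.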

Assay [19] shares this target. Kind of assay: qHTS assay for small molecule agonists of vitamin D receptor signaling (AID 588543; calls by dose curve;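 note: 0% = DMSO basal and 100% = reference agonist control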). Summed up:
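GeneBLAzer VDR-UAS-bla HEK293T cells in 2% charcoal-stripped FBS medium were dosed with compound titrations for 16 h at 37 °C; CCF4 β-lactamase readout (405 nm ex, 460/530 nm em). EC50 and efficacy from Hill fits, normalized to 50 nM calcitriol (100%) and DMSO (0%).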

The nature of assay [20]: qHTS assay for small molecule agonists of retinoid X receptor alpha signaling (AID 588544; calls by dose curve). To be noted: HEK293T RXRa-UAS-bla, beta-lactamase reporter, 18 h; 530 nm emission.
The target of assay [21] is Retinoic acid receptor RXR-alpha (Homo sapiens) (UniProt P19793). The assay is described as above.
Retinoic acid receptor RXR-alpha (Homo sapiens), sequence (P19793 whole entry, looked up): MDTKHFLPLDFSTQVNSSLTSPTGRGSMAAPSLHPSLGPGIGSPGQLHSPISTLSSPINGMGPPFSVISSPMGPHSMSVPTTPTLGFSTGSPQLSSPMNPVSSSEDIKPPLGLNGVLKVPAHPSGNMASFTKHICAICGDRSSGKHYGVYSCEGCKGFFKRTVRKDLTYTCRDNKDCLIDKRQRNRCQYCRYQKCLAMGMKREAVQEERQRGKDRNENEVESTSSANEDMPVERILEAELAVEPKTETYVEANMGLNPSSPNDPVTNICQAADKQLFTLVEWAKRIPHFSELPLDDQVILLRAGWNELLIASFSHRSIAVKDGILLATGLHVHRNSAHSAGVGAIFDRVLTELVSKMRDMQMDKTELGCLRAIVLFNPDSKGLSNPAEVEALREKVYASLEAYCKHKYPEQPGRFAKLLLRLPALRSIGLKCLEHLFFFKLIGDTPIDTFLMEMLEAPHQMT
The target in assay [22] is Thyroid hormone receptor beta (Homo sapiens) (UniProt P10828). Nature of the assay: qHTS assay for small molecule agonists of thyroid hormone receptor beta signaling (AID 588545; calls by dose curve;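 note: 0% = DMSO only and 100% = 10 nM T3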). The gist of the method:
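Compounds were tested as agonists in TR-UAS-bla-GripTite HEK 293 cells. After 18 hrs at 37 C, CCF4 substrate was added and fluorescence read after 2 hrs at room temperature.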

Vitamin D3 receptor (Homo sapiens), sequence (P11473 whole entry, looked up): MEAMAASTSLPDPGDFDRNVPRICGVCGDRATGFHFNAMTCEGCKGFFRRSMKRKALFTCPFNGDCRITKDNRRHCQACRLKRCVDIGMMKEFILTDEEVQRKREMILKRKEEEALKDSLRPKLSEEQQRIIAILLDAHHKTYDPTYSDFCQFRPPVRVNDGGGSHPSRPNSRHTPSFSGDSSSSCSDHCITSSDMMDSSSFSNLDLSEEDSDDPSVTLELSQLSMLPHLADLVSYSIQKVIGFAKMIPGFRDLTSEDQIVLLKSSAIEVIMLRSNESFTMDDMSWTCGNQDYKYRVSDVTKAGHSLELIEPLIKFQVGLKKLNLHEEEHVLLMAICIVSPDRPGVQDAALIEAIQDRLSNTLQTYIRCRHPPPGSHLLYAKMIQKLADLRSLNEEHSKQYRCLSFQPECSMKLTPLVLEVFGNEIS
Peroxisome proliferator-activated receptor delta (Homo sapiens), sequence (Q03181 whole entry, looked up): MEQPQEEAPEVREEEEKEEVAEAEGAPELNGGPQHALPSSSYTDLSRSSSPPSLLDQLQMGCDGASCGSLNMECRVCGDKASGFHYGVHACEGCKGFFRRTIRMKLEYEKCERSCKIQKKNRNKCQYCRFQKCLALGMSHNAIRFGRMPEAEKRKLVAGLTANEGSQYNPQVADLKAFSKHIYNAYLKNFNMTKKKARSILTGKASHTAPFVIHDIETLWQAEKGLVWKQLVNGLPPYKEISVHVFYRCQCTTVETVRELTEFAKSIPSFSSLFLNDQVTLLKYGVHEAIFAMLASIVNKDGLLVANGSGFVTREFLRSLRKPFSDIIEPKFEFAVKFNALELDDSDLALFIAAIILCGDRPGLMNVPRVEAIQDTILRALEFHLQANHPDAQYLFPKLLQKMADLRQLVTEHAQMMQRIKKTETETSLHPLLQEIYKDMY
Thyroid hormone receptor beta (Homo sapiens), sequence (P10828 whole entry, looked up): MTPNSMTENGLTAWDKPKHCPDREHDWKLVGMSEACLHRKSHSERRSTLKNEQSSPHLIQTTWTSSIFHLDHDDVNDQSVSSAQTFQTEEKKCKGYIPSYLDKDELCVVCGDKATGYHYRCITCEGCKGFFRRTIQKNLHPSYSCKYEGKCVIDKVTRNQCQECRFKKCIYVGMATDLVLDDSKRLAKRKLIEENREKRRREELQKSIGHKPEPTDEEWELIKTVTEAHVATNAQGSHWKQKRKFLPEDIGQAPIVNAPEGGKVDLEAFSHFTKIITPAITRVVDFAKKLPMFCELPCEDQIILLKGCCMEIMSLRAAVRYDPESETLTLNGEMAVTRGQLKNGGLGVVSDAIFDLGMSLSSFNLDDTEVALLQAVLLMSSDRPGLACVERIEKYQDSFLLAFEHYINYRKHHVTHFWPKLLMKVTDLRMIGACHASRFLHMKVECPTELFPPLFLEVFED

Regarding `Oc1ccccc1Cl`, the result in [1], in assay [2], in assay [3], in assay [4], in [5] and in [7] was inactive. For the same compound, the result in assay [8], in assay [9], in [10], in assay [11], in assay [12] and in assay [13] was inactive. Further, the compound was classed as inactive in assay [15], in assay [18] and in [21]. Also, the Potency entry in [6], in [14], in [16], in assay [17], in [19] and in assay [22] was “inactive” throughout. The max response in assay [20] is 8.5%.
